From PubChem BioAssay AID1159580 (chemical genetic matrix, 2015)
About 2,000 (36%) of roughly 5,500 compounds were called active. Not shown: some 18% with an inconclusive outcome. Rule as the data show it: active = normalized growth mostly below about 0.91 (no sharp cut-off); inconclusive = no clear call, values can overlap the other calls; inactive = mostly above about 0.92. This is one part of the list.

Assay: chemical genetic growth profiling, strain panel (AID 1159580);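 also: tested at 20 µM; growth read once vehicle control cultures reached saturation at 30 °C; 1 = growth at the plate median or of vehicle wells; lower values mean less growth of the strain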
Conditions: S. cerevisiae deletion strains, growth OD

Measured: normalized growth

CCCCCCCC1CC/C(=C\c2ccc(/C=C3\CCC(CCCCCCC)C3=O)cc2)C1=O (stereo unspecified)
inactive: locus YAL013W, strain DEP1, stronger effect = lower value 1.01 | locus YBR229C, strain ROT2, stronger effect = lower value 1.01 | locus YDL101C, strain DUN1, stronger effect = lower value 0.985 | locus YDL134C, strain PPH21, stronger effect = lower value 1.01 | locus YDR150W, strain NUM1, stronger effect = lower value 0.936 | locus YEL061C, strain CIN8, stronger effect = lower value 0.999 | locus YGR078C, strain PAC10, stronger effect = lower value 0.998 | locus YHR030C, strain SLT2, stronger effect = lower value 1.07 | locus YHR087W, strain rtc3, stronger effect = lower value 1.01 | locus YJL187C, strain SWE1, stronger effect = lower value 1.01 | locus YJR043C, strain POL32, stronger effect = lower value 1.01 | locus YJR075W, strain HOC1, stronger effect = lower value 1.04 | locus YLR039C, strain RIC1, stronger effect = lower value 1.05 | locus YLR058C, strain SHM2 (second series), stronger effect = lower value 1.01 | locus YLR085C, strain ARP6, stronger effect = lower value 1.02 | locus YLR262C, strain YPT6, stronger effect = lower value 1.04 | locus YML094W, strain GIM5, stronger effect = lower value 0.979 | locus YMR219W, strain ESC1, stronger effect = lower value 1 | locus YMR263W, strain SAP30, stronger effect = lower value 1.01 | locus YNL153C, strain GIM3, stronger effect = lower value 1 | locus YNL298W, strain CLA4 (second series), stronger effect = lower value 1.04 | locus YNL322C, strain KRE1, stronger effect = lower value 0.994 | locus YNR030W, strain Alg12, stronger effect = lower value 1 | locus YPL055C, strain LGE1, stronger effect = lower value 0.97 | locus YPL241C, strain CIN2, stronger effect = lower value 0.978 | locus YPR135W, strain CTF4, stronger effect = lower value 1.03
